From PubChem BioAssay
gsp antagonist – qHTS for Antagonists of gsp, the Etiologic Mutation Responsible for Fibrous Dysplasia/McCune-Albright Syndrome: qHTS. Potency, µM (series often up to 76.9 µM), inactives show at the highest dose activity change, negative = inhibition, usual class: inhibitors. gsp-mutant cells, cAMP HTRF, 30 min. 340,000 compounds, 0.4% hits; calls by dose curve; cell line not stated here;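 also: intracellular cAMP measured with PDE inhibitor Ro 20-1724 present during compound exposure; potency is read from the fitted curve at half-maximal effect; % is scaled to controls: 0 for no effect and ±100 for the full control effect; nearly all actives have a fitted effect of over 65% in size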
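Measurement of cellular cAMP by homogeneous time-resolved fluorescence following a 30 min compound exposure at 37C. The PDE inhibitor […] was present throughout; the assay buffer was DPBS with 0.05% BSA and 0.005% Tween 20.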
pAkt inh – HTS Assay for Inhibitors of Akt Phophorylation: Primary Screen; Neuro2A IGF-stimulated pAkt S473 HTRF, 20 min; stronger effect = lower value; activity change, % for hits at 50 µM; 360,000 compounds, 0.32% hits; AID 651550, 2012; in the data active = activity change below about -80%; inconclusive = mostly about -51% to -80%; also: % is scaled to controls: 0 for no effect and ±100 for the full control effect
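Neuro2A cells in DMEM with 0.5% FBS, overnight at 37 deg C, given compound at single 50 µM final, then IGF (6 nM final) for 20 min at 37 deg C. Lysed; phospho-Akt Ser473 by HTRF after 24 h, 665/615 ratio.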
gsp ag – qHTS for Agonist of gsp, the Etiologic Mutation Responsible for Fibrous Dysplasia/McCune-Albright Syndrome: qHTS. gsp mutant cells, cAMP HTRF, 30 min. Potency, µM (series often up to 76.9 µM), inactives show top-dose activation (cAMP increase), actives largely listed as activators. 340,000 compounds, 0.13% hits; active = well fitted activation curve with a large enough effect; inconclusive = small, poorly fitted or top-dose-only effect, or another doubt; inactive = no such curve, though single readings can be large or run the other way; cell line not stated here;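 also: phosphodiesterase inhibitor Ro 20-1724 added with compounds to block cAMP breakdown; potency is read from the fitted curve at half-maximal effect; nearly all actives have a fitted effect of over 60% in size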
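Cells in DMEM/10% FBS with G418 were pretreated with compounds in DMSO plus […] (300 uM stock) for 30 min at 37C. cAMP was measured by HTRF (cAMP-d2 plus anti-cAMP antibody-K) after 30 min at room temperature.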
RXFP1 antag – qHTS Assay for Antagonists of the Relaxin Receptor RXFP1; activity change, negative = inhibition, % at 57.5 µM; 350,000 compounds, 0.59% hits; HEK293-RXFP1, relaxin-stimulated cAMP HTRF, 30 min; stronger effect = lower value; Relaxin receptor 1 (Homo sapiens), Q9HBX9;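 active = activity change of -60% or lower, but not beyond a set lower limit; inconclusive = change between -60% and -40%, or beyond the set limit; inactive = change above -40%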; also: % is scaled to controls: 0 for no effect and ±100 for the full control effect
Target sequence (Q9HBX9 whole entry, looked up): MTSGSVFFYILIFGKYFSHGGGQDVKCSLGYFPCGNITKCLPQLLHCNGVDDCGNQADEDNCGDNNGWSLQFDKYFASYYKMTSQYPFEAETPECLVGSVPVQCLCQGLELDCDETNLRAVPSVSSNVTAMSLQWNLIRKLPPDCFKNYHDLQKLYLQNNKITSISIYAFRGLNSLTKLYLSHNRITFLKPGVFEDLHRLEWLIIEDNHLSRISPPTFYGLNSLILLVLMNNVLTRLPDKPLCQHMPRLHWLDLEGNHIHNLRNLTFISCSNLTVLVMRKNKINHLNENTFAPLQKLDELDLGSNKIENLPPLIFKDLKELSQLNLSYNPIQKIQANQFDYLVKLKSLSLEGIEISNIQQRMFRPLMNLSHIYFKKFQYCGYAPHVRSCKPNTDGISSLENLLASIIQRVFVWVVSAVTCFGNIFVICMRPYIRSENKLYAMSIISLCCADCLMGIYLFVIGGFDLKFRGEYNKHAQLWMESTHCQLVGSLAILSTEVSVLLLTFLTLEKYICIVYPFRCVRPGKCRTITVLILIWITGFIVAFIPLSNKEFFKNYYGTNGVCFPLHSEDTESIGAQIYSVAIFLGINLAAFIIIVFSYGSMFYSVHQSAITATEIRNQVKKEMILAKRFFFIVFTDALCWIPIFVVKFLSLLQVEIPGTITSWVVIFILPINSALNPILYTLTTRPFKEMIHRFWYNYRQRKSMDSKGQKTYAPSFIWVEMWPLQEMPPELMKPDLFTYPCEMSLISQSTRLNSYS
RXFP1 agonist – qHTS Assay for Agonists of the Relaxin Receptor RXFP1; HEK293T-RXFP1 cAMP TR-FRET, 30 min; response scale: percent of porcine relaxin response, buffer zero; AID 2676, 2010; 370,000 compounds, 0.3% hits; Potency, µM (top dose mostly 57.5 µM), for inactives: at the highest dose activation, hits mostly activators; Relaxin receptor 1 (Homo sapiens), Q9HBX9; active = well fitted activation curve with a large enough effect; inconclusive = small, poorly fitted or top-dose-only effect; also: potency is read from the fitted curve at half-maximal effect; % is scaled to controls: 0 for no effect and ±100 for the full control effect; nearly all actives have a fitted effect of over 60% in size
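HEK293T cells stably expressing RXFP1 were pretreated with the PDE4 inhibitor Ro 20174, exposed to compounds for 30 min at 37C, lysed, and cAMP was read by TR-FRET. Data normalized to buffer (basal) and 29 nM porcine relaxin (100%).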
The depositor's hits bear a star; i = inactive; ? = inconclusive; . = not tested or not shown; [ ] = another dose, or the depositor's remark. Only some compounds are listed: those with a hit (about 1.2% of all), similar ones and a draw of the others.

SMILES | gsp antagonist | pAkt inh | gsp ag | RXFP1 antag | RXFP1 agonist
CCOc1ccc(-c2nnc(N3CCCCC3)c3ccccc23)cc1 | 50.1µM* | i | -28.6% | -31.9 | -0.8%
O=Cc1ccccc1C=O | . | . | . | 6.9 | .
COc1ccc(C2C3=C(CC(C)(C)CC3=O)Nc3c2c(=O)[nH]c(=O)n3Cc2ccccc2)cc1 (stereo unspecified) | -3.3% | -102.1%* | 13.9% | -23.1 | -1.6%
Cc1nc2nc(C)c(CCC(=O)NCc3ccccc3)c(C)n2n1 | . | . | . | . | 2.8%
Brc1cc(Br)c2ncnc(N3CCCCC3)c2c1 | 2.6% | -82.3%* | 14.1µM* | 28.6 | 25.1µM*
CCN(C(=O)COC(=O)c1cc(-c2ccccc2)nc2ccc(Br)cc12)C1CCS(=O)(=O)C1 (stereo unspecified) | ? | i | 58.5%[15.4 µM] | 7.3 | 25.1µM*
COc1ccc(-c2nnc3n2N=C(C)CS3)cc1 | 3.3% | -83.6%* | 4.7% | -7.6 | 2.2%
CC(NC(=O)c1cc(-c2ccc(Cl)cc2)on1)c1ccccc1 (stereo unspecified) | . | . | . | . | -3.5%
CCN(CC)S(=O)(=O)c1ccc(NC(=S)Nc2ccccc2)cc1 | 11.5% | i | -3.7% | 7.0 | -1.8%
C=CCn1c(SCC(=O)NCCCC)nc2scc(-c3ccco3)c2c1=O | -36.5% | i | 12.8% | -20.1 | 1.9%
CCOC(=O)c1sc2nc(NC(=O)C3CC3)sc2c1C | 5.2% | i | 15.9% | 1.2 | -0.5%
O=C1/C(=C/c2cccnc2)Oc2cc(OS(=O)(=O)c3ccc(F)cc3)ccc21 | ? | i | -21.5% | -5.5 | -0.6%
CSc1ccc(CCNc2ncnc3onc(C)c23)cc1 | . | . | . | -9.9 | -2.6%
Clc1ccc(Cl)c(OCCCCNCc2ccccc2)c1 | 7.1% | i | 5.8% | -1.4 | 3.2%
COc1ccc(NC(=O)C(=O)NCC(c2cccnc2)N2CCc3ccccc3C2)cc1 (stereo unspecified) | . | . | . | -17.7 | -2.1%
O=C(NN1CCCC1)NS(=O)(=O)c1ccc(Cl)cc1 | . | . | . | 10.0 | .
CCCCCCCCOc1ccccc1C(=O)Nc1ccc(C(=O)OCC[N+](C)(CC)CC)cc1 | . | . | . | -19.0 | .
Fc1ccccc1-c1ccc(/C=N/Nc2nc3ccccc3[nH]2)o1 | 39.8µM* | i | -27.2% | ? | -0.5%
CCn1c(SCC(=O)Nc2ccc(NC(C)=O)cc2)nc2c1c(=O)n(C)c(=O)n2C | 7.1% | i | 63.9%[15.4 µM] | 22.8 | 15.8µM*
CCC(=O)OCCNc1cc(SCCC(=O)OC)c2nonc2c1[N+](=O)[O-] | 0.1% | i | ? | -34.0 | 0.9%
CN(C)C(=O)CNC(=O)Cc1ccccc1 | . | . | . | 19.6 | .
CCCCCC(O)(c1ccc(OC)cc1)C(CN1CCOCC1)c1ccccc1 (stereo unspecified) | -20.1% | i | -7.2% | -60.7* | 4.1%
CCOC(=O)c1[nH]c(C)c(/C(O)=C2\C(=O)C(=O)N(CCCN3CCOCC3)C2c2cccs2)c1C (stereo unspecified) | 16.9% | i | 28.8%[15.4 µM] | 15.1 | 15.8%
CCc1ccc(NC(=O)C2CCCN(S(=O)(=O)c3cnc[nH]3)C2)cc1 (stereo unspecified) | 10.4% | . | -18.9% | -115.6* | -2.4%
CS(=O)(=O)c1ccc(C(=O)OCC(=O)NCc2cccs2)cc1[N+](=O)[O-] | -3.1% | i | -1.2%[15.4 µM] | -101.4* | .
CCC1(c2ccccc2)SCC(c2ccccc2)=NC1=O (stereo unspecified) | -15.5% | i | 2.9% | -61.7* | .
Cc1ccc(-n2c(SCC(=O)Nc3cc(C)on3)nc3ccccc3c2=O)cc1 | 1.4% | -84.9%* | 5.1% | -3.5 | 5.1%
COc1ccc(C(O)(C2CCCCC2)C(CN2CCOCC2)c2ccccc2)cc1 (stereo unspecified) | -18.8% | i | -1.7% | -89.7* | 0.0%
Cc1nc2ccc(NC(=O)c3cnc(Cl)c(Cl)c3)cc2s1 | 8.91µM* | i | 14.8%[15.4 µM] | -11.2 | 10.8%
